For 40 compounds, Potency and viability (% of control) results are on record in PubChem BioAssay (NCATS).

SMILES strings stand for the structures. Results filed as inconclusive are left out. Calls of active or inactive are those of the source. Calls come from the whole dose curve; as a rule, active = well fitted inhibition curve with a large enough effect; inconclusive = small, poorly fitted or top-dose-only effect; inactive = flat fitted curve, though single readings scatter.
Potency is the fitted concentration of half-maximal effect.

This assay is described as follows: BET inhibitor-based combinations targeting novel dependencies in MECOM-rearranged (r) AML: AML-191 cell line (AID 2202236; note: nearly all actives have a fitted effect of over 35% in size;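 for viability (% of control): plate controls were vehicle wells for no effect and wells without cells for full effect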). The following applies: AML-191 viability, CellTiter-Glo luminescence, 48 h; series mostly up to 46 µM. The source says:
Ecotropic viral insertion site 1 (EVI1) is located on chromosome 3q26.2 as part of the MECOM (MDS and EVI1 complex) locus. Under normal hematopoiesis, EVI1 is a regulator of hematopoietic stem cell maintenance and self-renewal and EVI1 levels decrease as the cells differentiate. In approximately 5-10% of de novo acute myeloid leukemia (AML) EVI1 is aberrantly expressed, including Chromosomal inv(3)(q21;q26.2) or t(3;3)(q21;q26.2) alterations (MECOM-r) that account for about 50% of AML with EVI1 overexpression 31. AMLs with high levels of EVI1 have a poor prognosis and an overall survival time averaging between 10-14 months. EVI1 overexpression confers resistance in leukemia cells, highlighting the need to develop new targeted therapies for EVI1 overexpressing AMLs.
Here, we performed an unbiased chemical drug screening by evaluating the single agent activity of a collection of 2,480 oncology-focused, approved and investigational drugs (NCATS Mechanism Interrogation Plates, MIPE v5.0) against a panel of seven AML cell lines. These included four MECOM-r cell-lines (AML-191, AML-194, UCSD-AML1 and HNT-34) and three non-MECOM-r AMLs (MV4-11, OCI-AML3 and SET-2). Exploiting the mechanistic redundancy built in the library, we identified target-level sensitivities in MECOM-r AML cells and relative activity as compared to other AML subtypes.
A collection of 2480 mechanistically annotated dugs (MIPE v5.0) was used to screen four 3q26.2 rearranged AML cell lines and three non-3q26.2 rearranged AML cell lines. This library purposely exploits redundancy by including multiple inhibitors of key onco-targets, while simultaneously encompassing mechanistic diversity, targeting more than 800 distinct mechanisms of action. Briefly, cells were seeded in 5 uL of growth media using a Multidrop Combi dispenser into 1536 well white polystyrene tissue culture treated plates (Corning) at a density of 500cells/well. For each cell-line, for each of the 2480 drugs in MIPE v5.0 library, an 11-point dose curve was generated via a 1536 pin-tool. Plates were incubated for 48 hr at standard incubator conditions, covered by a stainless steel gasketed lid to prevent evaporation. Cell viability was determined by luminescence based, Cell Titer Glo assay (Promega). In detail, 3 uL of Cell Titer Glo were added to each well and plates were incubated at room temperature for 15 min with a stainless-steel lid in place. Luminescence readings were taken using a Viewlux (PerkinElmer) with a 2 s exposure time per plate. Compound dose-response curves were normalized to DMSO and empty well controls on each plate. Quantitative drug activity data from dose-response curves was determined utilizing area Under the Curve (AUC) and Z-transformed AUC (Z-AUC, a mean-centering transformation applied to each individual cell-line screened).
`O=C(NC1CC1)c1cccc(-c2ccc3c(NC(=O)C4CC4)n[nH]c3c2)c1`: the Potency is 2950 nM (active). On the same count and under the same terms, as for `CC1(C)S[C@H]2[C@H](NC(=O)[C@@H](N)c3ccc(O)cc3)C(=O)N2[C@H]1C(=O)O`, the entry is “inactive”. The same measure, in the same setting: the same measure for `Nc1cc(C(F)(F)F)c(-c2nc(N3CCOCC3)nc(N3CCOCC3)n2)cn1`: 2630 nM (active); for `NC(=O)c1nc(F)c[nH]c1=O`: “inactive”; for `COc1ccc(OC)c(-c2nnc3ccc(-c4ccc(OC)c(O[C@@H]5CCOC5)c4)nn23)c1`: 2350 nM (active).

As for `O=C(NCc1ccccc1)[C@H](Cc1ccccc1)NC(=O)[C@H]1O[C@@H]1C(=O)NCCc1ccc(O)cc1`, the Potency result was “inactive”.

For the compound `Cc1ccc(-c2ncn(-c3ccc(Nc4nccc(-c5cccc(N6CCOCC6)c5)n4)cc3)n2)cn1`, the Potency was 2350 nM (active).

In the case of `COc1cc(-c2cn(C)c(=O)c3cnccc23)cc(OC)c1CN(C)C`, the Potency result is “inactive”. `CCC(C(=O)O)C1CCC(C)C(C(C)C(O)C(C)C(=O)C(CC)C2OC3(C=CC(O)[C@@]4(CC[C@](C)(C5CC[C@@](O)(CC)C(C)O5)O4)O3)C(C)CC2C)O1` (stereo not given in full): the Potency is 2350 nM (active). The same measure, in the same setting: as for `C=CC(=O)Nc1cccc(Nc2nc(Nc3ccc(N4CCN(C(C)=O)CC4)cc3OC)ncc2C(F)(F)F)c1`, the figure is 9340 nM (active). With `CCCCCN(C)CCC(O)(P(=O)(O)O)P(=O)(O)O`, the viability (% of control) was 111% [at 5.12 µM] (inactive). As to `CC(=O)O[C@H]1C(=O)[C@@]2(C)C([C@H](OC(=O)c3ccccc3)[C@]3(O)C[C@H](OC(=O)[C@H](O)[C@@H](NC(=O)c4ccccc4)c4ccccc4)C(C)=C1C3(C)C)[C@]1(OC(C)=O)CO[C@@H]1C[C@@H]2O` (stereo not given in full), the Potency is 20.9 nM (active).

Take `CCCc1cc(C(=O)N[C@H](Cc2ccc(-c3cccc(OC(F)(F)F)c3)nc2)C(=O)N[C@@H]2CCNC2)sc1C`: the Potency was 16600 nM (active).

For `Cc1oc(=O)oc1CN1CCN(c2cc3c(cc2F)c(=O)c(C(=O)O)c2n3C(C)S2)CC1` (stereo not given), the Potency entry was “inactive”. On the same count and under the same terms, the same measure for `CC[C@H]1OC(=O)[C@H](C)[C@@H](O[C@H]2C[C@@](C)(OC)[C@@H](O)[C@H](C)O2)[C@H](C)[C@@H](O[C@@H]2O[C@H](C)C[C@H](N(C)C)[C@H]2O)[C@](C)(O)C[C@@H](C)C(=O)[C@H](C)[C@@H](O)[C@]1(C)O`: “inactive”. The same measure, in the same setting: as for `CS(=O)(=O)c1ccc([C@@H](CC2CCCC2)C(=O)Nc2nccs2)cc1`, the entry is “inactive”; as for `O=C(/C=C\n1cnc(-c2cc(C(F)(F)F)cc(C(F)(F)F)c2)n1)NNc1ccccn1`, 525 nM (active). Still for that read-out and setting: the same measure for `COc1ccc2nc(S(=O)Cc3ncc(C)c(OC)c3C)[nH]c2c1` (stereo not given): “inactive”; for `Cc1ccc(NC(=O)c2ccc3c(c2)OCCO3)cc1NC(=O)c1ccc2nc(OCCN3CCCC3)ccc2c1`: 162 nM (active); for `CC(C)n1cc(-c2ccc3c(c2)N(C)CC3)c2c(NS(=O)(=O)c3ccn(C)n3)ccnc21`: “inactive”. Regarding `O=C1Cc2cc(C(=O)NC3C[C@H]4CC[C@@H](C3)N4S(=O)(=O)CC3CCN(CCCC(F)(F)F)CC3)c(Cl)cc2N1` (stereo not given in full), the Potency result was “inactive”. Same read-out and setting: as for `COc1ccc2[nH]c3c(c2c1)CCN[C@]31CS[C@@H]2c3c(OC(C)=O)c(C)c4c(c3[C@H](COC1=O)N1[C@@H]2[C@H]2c3c(cc(C)c(OC)c3O)C[C@@H]([C@@H]1O)N2C)OCO4`, the figure is 4.8 nM (active); as for `Cc1noc(C)c1-c1ccc(-c2cc(C(N)=O)c(NC(N)=O)s2)c(O[C@H]2CCNC2)c1`, “inactive”; as for `Cc1c(NC(=O)c2cc(C(N)=O)nc3cc(F)ccc23)c(C(F)(F)F)nn1Cc1ccc(C(C)(C)C)cc1`, 16600 nM (active). `O=C(O)c1cccnc1`: the Potency result is “inactive”.

`C=C1CCC[C@]2(C)C=C3OC(=O)C(C)=C3C[C@@H]12`: the Potency result was “inactive”. Same read-out and setting: the same measure for `CCC(=O)N1CCOc2c(cc(-c3cc(OC)cc(OC)c3)cc2C(=O)N[C@H]2CCCN(C)C2)C1`: 14800 nM (active); for `N#Cc1cccnc1N1CCN(C(=O)c2cccc(Cc3n[nH]c(=O)c4ccccc34)c2)CC1`: 118 nM (active). On the same count and under the same terms, as for `COc1ccc(C(=O)N2CCN(C(=O)/C=C/c3ccc(Br)cc3)CC2)cc1`, the entry is “inactive”; as for `CN(C)c1ccc(Nc2nc(N)n(C(=O)c3c(F)cccc3F)n2)cc1`, 18600 nM (active).

For `N[C@@H]1CN(c2c(F)cc3c(=O)c(C(=O)O)cn([C@@H]4C[C@@H]4F)c3c2Cl)CC12CC2`, the Potency result is “inactive”. Same read-out and setting: the same measure for `Nc1nc(OC(c2ccc(-c3cccc(F)c3)cc2)C(F)(F)F)cc(-c2ccc(C[C@H](N)C(=O)O)cc2)n1` (stereo not given in full): “inactive”; for `C=C1C(=O)O[C@@H]2[C@H]3C(C)=CC[C@@]34O[C@@]4(C)CC[C@@H]12`: 13200 nM (active). The same measure, in the same setting: as for `CC(C)(C)c1[nH]cnc1/C=c1\[nH]c(=O)/c(=C/c2ccccc2)[nH]c1=O`, the figure is 59 nM (active); as for `Cn1cc(C2=C(c3cn(C)c4cc([N+](=O)[O-])ccc34)C(=O)NC2=O)c2ccccc21`, 662 nM (active); as for `C[C@H]1C[C@H]2[C@@H]3CCC4=CC(=O)C=C[C@]4(C)[C@H]3C(=O)C[C@]2(C)[C@@]1(O)C(=O)CO`, “inactive”. On the same count and under the same terms, the same measure for `N=C1S/C(=C\c2ccc(-c3ccc4c(c3)C(=O)NC4=O)o2)C(=O)N1c1ccc(Br)cc1`: “inactive”; for `CC(=O)N[C@H]1CSSC[C@@H](C(N)=O)NC(=O)[C@H](C(C)C)NC(=O)[C@H](C)NC(=O)[C@H](Cc2cnc[nH]2)NC1=O`: “inactive”. As for `O=C(/C=C\n1cnc(-c2cc(C(F)(F)F)cc(C(F)(F)F)c2)n1)N1CC(F)(F)C1`, the Potency was 1320 nM (active). Still for that read-out and setting: as for `C[C@@]12C(=O)OC(=O)[C@]1(C)[C@H]1CC[C@@H]2O1`, the figure is 2950 nM (active).
